# PubChem BioAssay (Tox21)
# Results filed as inconclusive are left out. Calls of active or inactive are those of the source. Calls come from the whole dose curve.
# Target: Acetylcholinesterase (Homo sapiens) (UniProt P22303)
# Assay: Acetylcholinesterase (AChE) small molecule antagonists: colormetric cell-based qHTS assay (AID 1347395); note: nearly all actives have a fitted effect of over 30% in size; note: potency is the fitted concentration of half-maximal effect
# Details: SH-SY5Y cells AChE activity, colorimetric (Ellman); series mostly up to 115 µM; activity, negative = inhibition: at the top concentration
# Summary of the method: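 SH-SY5Y cells attached overnight, exposed to compound 30 min at 37 C, then given DTNB/acetylthiocholine; after 90 min at 37 C, colorimetric thiocholine read gives cellular AChE activity.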
# % is set by controls: 0 for no effect and ±100 for the full control effect.
# Sequence of Acetylcholinesterase (Homo sapiens) (P22303 whole entry, looked up): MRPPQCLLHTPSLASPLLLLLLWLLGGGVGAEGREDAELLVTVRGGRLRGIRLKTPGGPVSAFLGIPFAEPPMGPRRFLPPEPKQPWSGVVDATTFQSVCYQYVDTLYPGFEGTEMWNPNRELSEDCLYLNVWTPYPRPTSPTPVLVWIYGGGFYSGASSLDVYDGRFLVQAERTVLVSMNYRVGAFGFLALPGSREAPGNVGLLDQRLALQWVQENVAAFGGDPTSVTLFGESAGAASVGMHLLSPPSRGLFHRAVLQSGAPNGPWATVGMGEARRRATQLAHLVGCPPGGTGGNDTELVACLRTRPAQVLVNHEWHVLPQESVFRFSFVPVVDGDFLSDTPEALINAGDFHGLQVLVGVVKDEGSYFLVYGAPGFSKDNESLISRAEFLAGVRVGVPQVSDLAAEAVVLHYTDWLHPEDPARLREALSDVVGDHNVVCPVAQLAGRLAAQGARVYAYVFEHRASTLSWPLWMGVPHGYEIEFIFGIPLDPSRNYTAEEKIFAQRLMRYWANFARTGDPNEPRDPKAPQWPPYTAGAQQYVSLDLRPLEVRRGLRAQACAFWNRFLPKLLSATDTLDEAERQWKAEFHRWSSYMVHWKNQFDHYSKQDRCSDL
SMILES,"activity, negative = inhibition",Potency,outcome
O=C1c2ccccc2C(=O)c2c1ccc(O)c2O,0.569% [at 52.9 µM] (inactive),,
CC1(C)O[C@@H]2C[C@H]3[C@@H]4C[C@H](F)C5=CC(=O)C=C[C@]5(C)[C@H]4[C@@H](O)C[C@]3(C)[C@]2(C(=O)CO)O1,1.83% [at 52.9 µM] (inactive),,
c1ccc2sc(SSc3nc4ccccc4s3)nc2c1,-2.2% [at 23.6 µM] (inactive),,
O[Si](c1ccccc1)(c1ccccc1)c1ccccc1,3.61% (inactive),,
NS(=O)(=O)c1cc(-c2nn[nH]n2)c(NCc2cccs2)cc1Cl,-1.76% [at 52.9 µM] (inactive),,
CC(C)Nc1ccccc1,2.08% (inactive),,
CCCCCCCC,-0.204% (inactive),,
Nc1ccc(C(=O)N2CC3CC(CN(Cc4ccccc4)C3)C2)cc1,0.215% [at 52.9 µM] (inactive),,
COCC(C)O (stereo not given),,inactive,
CC/C=C\CCOC(=O)CC,-2.93% (inactive),,
CN(C)c1ccc(CCO)cc1,-4.51% (inactive),,
CCCc1nn(C)c2c(=O)[nH]c(-c3cc(S(=O)(=O)N4CCN(C)CC4)ccc3OCC)nc12,-3.67% [at 52.9 µM] (inactive),,
O=C[C@@H](O)[C@H](O)[C@H](O)CO,3.68% (inactive),,
CCCCCCC1CCCC(=O)O1 (stereo not given),-8.39% (inactive),,
O=[N+]([O-])c1cccc(C(F)(F)F)c1,0.728% (inactive),,
Cc1ccc(Nc2c(F)cccc2Cl)c(CC(=O)O)c1,0.673% [at 52.9 µM] (inactive),,
C[N+](C)(C)CCO,,,inactive
CCOC(=O)CC(C(C)=O)C(C)=O,1.26% (inactive),,
CCCCCCC(O)CCCCCCCCCCC(=O)O (stereo not given),,inactive,
OCCCCC(O)CO (stereo not given),-0.465% (inactive),,

SMILES,"activity, negative = inhibition",Potency,outcome
CCCCC/C=C/CC(=O)OC,1.24% (inactive),,
CCCOCCO,,inactive,
N=c1ccn2c(n1)O[C@H]1[C@H](O)[C@@H](CO)O[C@H]12,2.09% (inactive),,
CC(C)CCCCCCN,-0.0066% (inactive),,
CC(=O)N1CCN(c2ccc(OC[C@H]3CO[C@](Cn4ccnc4)(c4ccc(Cl)cc4Cl)O3)cc2)CC1,,35.6 µM (active),
Clc1ccccn1,,inactive,
COc1ccc2c(c1)c(CC(=O)O)c(C)n2C(=O)c1ccc(Cl)cc1,,inactive,
CC(CNC1CCCCC1)OC(=O)c1ccccc1 (stereo not given),2.82% [at 52.9 µM] (inactive),,
Cc1ccc(N)c(S(=O)(=O)O)c1,,inactive,
Cc1cccc(OCCOc2cccc(C)c2)c1,3.67% (inactive),,
O=[Se](O)O,,inactive,
CCCCCCCCCCCCCOC(=O)CCSCCC(=O)OCCCCCCCCCCCCC,3.05% [at 23.6 µM] (inactive),,
O=C(OCC1CO1)C1CCCCC1C(=O)OCC1CO1 (stereo not given),1.59% (inactive),,
C=CC(=O)N1CCOCC1,2.45% (inactive),,
C=C(C)C(=O)OCCOP(=O)(O)O,0.21% (inactive),,
O=C(NCC1CN(c2ccc(N3CCOCC3=O)cc2)C(=O)O1)c1ccc(Cl)s1 (stereo not given),-1.14% [at 52.9 µM] (inactive),,
CCC1(C)CC(=O)NC1=O (stereo not given),-2.29% [at 52.9 µM] (inactive),,
CCCCCC(=O)O,,inactive,
NC(N)=NC(N)=NCCc1ccccc1,,inactive,
Nc1nc(N)c2nc(CNc3ccc(C(=O)N[C@@H](CCC(=O)O)C(=O)O)cc3)cnc2n1,1.96% (inactive),,

# Target: Acetylcholinesterase (Homo sapiens) (UniProt P22303)
# Assay: Acetylcholinesterase (AChE) small molecule antagonists: enzyme-based qHTS assay (AID 1347397); note: nearly all actives have a fitted effect of over 55% in size
# Details: Potency: AChE enzyme activity inhibition; outcome: AChE enzyme activity inhibition; series mostly up to 115 µM; activity change, negative = inhibition: at the top concentration
# Summary of the method: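 Tox21 library chemicals are tested in qHTS format against recombinant human AChE. The enzyme, dispensed at 50 mU/mL, sits with compound for 30 min at room temperature. A DTNB–acetylthiocholine cocktail follows, and colour is read after 10 min.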
SMILES,"activity change, negative = inhibition",Potency,outcome
O=C1c2ccccc2C(=O)c2c1ccc(O)c2O,2.59% [at 53 µM] (inactive),,
CC1(C)O[C@@H]2C[C@H]3[C@@H]4C[C@H](F)C5=CC(=O)C=C[C@]5(C)[C@H]4[C@@H](O)C[C@]3(C)[C@]2(C(=O)CO)O1,4.51% [at 53 µM] (inactive),,
c1ccc2sc(SSc3nc4ccccc4s3)nc2c1,0.97% [at 23.6 µM] (inactive),,
O[Si](c1ccccc1)(c1ccccc1)c1ccccc1,1.77% (inactive),,
NS(=O)(=O)c1cc(-c2nn[nH]n2)c(NCc2cccs2)cc1Cl,-0.221% [at 53 µM] (inactive),,
CC(C)Nc1ccccc1,0.546% (inactive),,
CCCCCCCC,0.835% (inactive),,
Nc1ccc(C(=O)N2CC3CC(CN(Cc4ccccc4)C3)C2)cc1,-0.405% [at 53 µM] (inactive),,
COCC(C)O (stereo not given),,inactive,
CC/C=C\CCOC(=O)CC,-0.138% (inactive),,
CN(C)c1ccc(CCO)cc1,-1.23% (inactive),,
CCCc1nn(C)c2c(=O)[nH]c(-c3cc(S(=O)(=O)N4CCN(C)CC4)ccc3OCC)nc12,0.97% [at 53 µM] (inactive),,
O=C[C@@H](O)[C@H](O)[C@H](O)CO,1.5% (inactive),,
CCCCCCC1CCCC(=O)O1 (stereo not given),-8.72% (inactive),,
O=[N+]([O-])c1cccc(C(F)(F)F)c1,0.143% (inactive),,
Cc1ccc(Nc2c(F)cccc2Cl)c(CC(=O)O)c1,0.41% [at 53 µM] (inactive),,
C[N+](C)(C)CCO,,,inactive
CCOC(=O)CC(C(C)=O)C(C)=O,-0.35% (inactive),,
CCCCCCC(O)CCCCCCCCCCC(=O)O (stereo not given),,inactive,
OCCCCC(O)CO (stereo not given),-1.31% (inactive),,

SMILES,"activity change, negative = inhibition",Potency,outcome
CCCCC/C=C/CC(=O)OC,-0.138% (inactive),,
CCCOCCO,,inactive,
N=c1ccn2c(n1)O[C@H]1[C@H](O)[C@@H](CO)O[C@H]12,2.03% (inactive),,
CC(C)CCCCCCN,-0.129% (inactive),,
CC(=O)N1CCN(c2ccc(OC[C@H]3CO[C@](Cn4ccnc4)(c4ccc(Cl)cc4Cl)O3)cc2)CC1,-5.17% (inactive),,
Clc1ccccn1,,inactive,
COc1ccc2c(c1)c(CC(=O)O)c(C)n2C(=O)c1ccc(Cl)cc1,,inactive,
CC(CNC1CCCCC1)OC(=O)c1ccccc1 (stereo not given),2.63% [at 53 µM] (inactive),,
Cc1ccc(N)c(S(=O)(=O)O)c1,,inactive,
Cc1cccc(OCCOc2cccc(C)c2)c1,-1.79% (inactive),,
O=[Se](O)O,,inactive,
CCCCCCCCCCCCCOC(=O)CCSCCC(=O)OCCCCCCCCCCCCC,1.34% [at 23.6 µM] (inactive),,
O=C(OCC1CO1)C1CCCCC1C(=O)OCC1CO1 (stereo not given),-1.24% (inactive),,
C=CC(=O)N1CCOCC1,3.9% (inactive),,
C=C(C)C(=O)OCCOP(=O)(O)O,0.746% (inactive),,
O=C(NCC1CN(c2ccc(N3CCOCC3=O)cc2)C(=O)O1)c1ccc(Cl)s1 (stereo not given),0.406% [at 53 µM] (inactive),,
CCC1(C)CC(=O)NC1=O (stereo not given),0.406% [at 53 µM] (inactive),,
CCCCCC(=O)O,,inactive,
NC(N)=NC(N)=NCCc1ccccc1,,inactive,
Nc1nc(N)c2nc(CNc3ccc(C(=O)N[C@@H](CCC(=O)O)C(=O)O)cc3)cnc2n1,7.52% (inactive),,
